What was measured:
Assay in all cases: DAPPL (digital affinity profiling via proximity ligation, sequencing); 10 mM Tris-HCl pH 7.5, 50 mM NaCl, 1 mM DTT, 4% glycerol, room temperature, 30 min; GST-TFs on glutathione beads, 16-mer random dsDNA library, 0.1% formaldehyde crosslink after washing; high values mean tight binding
[1] = target: T1, FEV (Homo sapiens, UniProt Q99581 1-238); settings: protein: recombinant; tags: N-terminal GST; dsDNA, one strand shown
T1 sequence: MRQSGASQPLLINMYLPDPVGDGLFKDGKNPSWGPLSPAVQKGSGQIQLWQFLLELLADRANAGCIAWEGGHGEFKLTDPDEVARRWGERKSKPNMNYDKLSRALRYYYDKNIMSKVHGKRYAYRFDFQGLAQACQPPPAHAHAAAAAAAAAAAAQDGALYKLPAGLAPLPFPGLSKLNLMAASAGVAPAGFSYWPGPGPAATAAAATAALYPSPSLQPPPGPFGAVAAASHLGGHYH
In short: (§1)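 Yeast served to express human transcription factors as GST fusions, which were then captured on glutathione beads and labelled with DNA barcodes. Pooled with a tag-only sample, they were incubated with 200 nmole of a 16-mer random double-stranded DNA library for 30 min at room temperature in Tris/NaCl/DTT/glycerol buffer, washed, crosslinked with 0.1% formaldehyde, ligated by proximity, amplified by PCR and sequenced. Dividing each hexamer's read frequency for a factor by its frequency for the tag-only sample gives the binding signal.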

[2] = target: ETV5 (Homo sapiens, UniProt P41161 1-510); settings: protein: recombinant; tags: N-terminal GST; dsDNA, one strand shown
ETV5, sequence (P41161 whole entry): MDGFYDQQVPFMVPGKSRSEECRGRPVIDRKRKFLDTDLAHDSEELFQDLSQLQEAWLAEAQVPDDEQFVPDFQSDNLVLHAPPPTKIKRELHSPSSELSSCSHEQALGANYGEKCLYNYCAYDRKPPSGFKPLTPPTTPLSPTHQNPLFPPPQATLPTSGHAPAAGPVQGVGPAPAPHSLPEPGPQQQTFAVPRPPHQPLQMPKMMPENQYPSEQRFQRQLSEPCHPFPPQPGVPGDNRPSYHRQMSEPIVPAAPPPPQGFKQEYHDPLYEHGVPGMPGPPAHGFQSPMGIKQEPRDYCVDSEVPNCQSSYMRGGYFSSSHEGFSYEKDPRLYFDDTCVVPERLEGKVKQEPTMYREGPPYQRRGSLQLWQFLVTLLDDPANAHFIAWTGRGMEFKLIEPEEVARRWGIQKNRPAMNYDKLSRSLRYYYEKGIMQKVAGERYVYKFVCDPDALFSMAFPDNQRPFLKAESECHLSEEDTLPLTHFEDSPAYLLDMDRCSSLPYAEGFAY
In short: as §1

[3] = target: HSF1 (Homo sapiens, UniProt Q00613 1-529); settings: protein: recombinant; tags: N-terminal GST; chain copies: 3; dsDNA, one strand shown
HSF1, sequence (Q00613 whole entry): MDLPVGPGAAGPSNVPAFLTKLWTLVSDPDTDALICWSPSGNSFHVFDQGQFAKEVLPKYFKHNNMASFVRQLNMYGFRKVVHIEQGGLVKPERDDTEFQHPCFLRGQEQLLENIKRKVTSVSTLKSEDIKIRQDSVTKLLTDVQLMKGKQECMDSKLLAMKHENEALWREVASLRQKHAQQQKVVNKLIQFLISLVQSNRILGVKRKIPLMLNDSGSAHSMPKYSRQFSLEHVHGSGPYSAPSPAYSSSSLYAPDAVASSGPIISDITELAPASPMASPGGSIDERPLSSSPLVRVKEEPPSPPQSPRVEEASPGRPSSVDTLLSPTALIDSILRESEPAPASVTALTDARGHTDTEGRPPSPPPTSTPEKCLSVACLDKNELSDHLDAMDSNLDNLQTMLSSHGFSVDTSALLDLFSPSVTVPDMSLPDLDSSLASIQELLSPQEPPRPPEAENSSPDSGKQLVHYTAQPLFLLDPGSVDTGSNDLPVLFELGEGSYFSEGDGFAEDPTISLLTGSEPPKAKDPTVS
In short: as §1

[4] = target: T2, SPIC (Homo sapiens, UniProt Q8N5J4 1-248); settings: protein: recombinant; tags: N-terminal GST; dsDNA, one strand shown
T2 sequence: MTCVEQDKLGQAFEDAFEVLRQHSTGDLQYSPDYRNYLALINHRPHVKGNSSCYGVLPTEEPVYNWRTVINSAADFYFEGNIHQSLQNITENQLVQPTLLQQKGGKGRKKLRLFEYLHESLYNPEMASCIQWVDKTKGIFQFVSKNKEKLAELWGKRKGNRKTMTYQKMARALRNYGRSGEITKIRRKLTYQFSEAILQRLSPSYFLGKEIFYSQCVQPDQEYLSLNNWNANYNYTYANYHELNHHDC
In short: as §1

[5] = target: ELF4 (Homo sapiens, UniProt Q99607 1-663); settings: protein: recombinant; tags: N-terminal GST; dsDNA, one strand shown
ELF4, sequence (Q99607 whole entry): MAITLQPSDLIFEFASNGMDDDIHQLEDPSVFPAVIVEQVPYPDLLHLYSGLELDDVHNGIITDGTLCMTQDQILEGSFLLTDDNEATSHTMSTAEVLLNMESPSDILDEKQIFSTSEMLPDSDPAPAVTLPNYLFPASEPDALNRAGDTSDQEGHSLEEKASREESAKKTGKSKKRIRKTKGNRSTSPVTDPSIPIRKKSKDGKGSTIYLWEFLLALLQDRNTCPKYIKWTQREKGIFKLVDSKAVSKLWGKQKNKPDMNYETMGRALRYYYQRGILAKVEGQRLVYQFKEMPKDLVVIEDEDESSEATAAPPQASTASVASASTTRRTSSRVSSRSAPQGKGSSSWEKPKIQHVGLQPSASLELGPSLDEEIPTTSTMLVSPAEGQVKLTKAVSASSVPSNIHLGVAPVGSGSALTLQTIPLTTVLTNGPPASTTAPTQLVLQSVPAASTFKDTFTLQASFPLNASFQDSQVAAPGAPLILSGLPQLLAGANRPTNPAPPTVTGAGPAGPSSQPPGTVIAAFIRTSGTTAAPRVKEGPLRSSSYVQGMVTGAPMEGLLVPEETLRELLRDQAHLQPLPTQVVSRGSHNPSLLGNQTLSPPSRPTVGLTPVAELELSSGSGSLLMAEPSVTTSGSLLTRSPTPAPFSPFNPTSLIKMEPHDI
In short: as §1

[6] = target: T3, ELK4 (Homo sapiens, UniProt P28324-2 1-405); settings: protein: recombinant; tags: N-terminal GST; dsDNA, one strand shown
T3 sequence: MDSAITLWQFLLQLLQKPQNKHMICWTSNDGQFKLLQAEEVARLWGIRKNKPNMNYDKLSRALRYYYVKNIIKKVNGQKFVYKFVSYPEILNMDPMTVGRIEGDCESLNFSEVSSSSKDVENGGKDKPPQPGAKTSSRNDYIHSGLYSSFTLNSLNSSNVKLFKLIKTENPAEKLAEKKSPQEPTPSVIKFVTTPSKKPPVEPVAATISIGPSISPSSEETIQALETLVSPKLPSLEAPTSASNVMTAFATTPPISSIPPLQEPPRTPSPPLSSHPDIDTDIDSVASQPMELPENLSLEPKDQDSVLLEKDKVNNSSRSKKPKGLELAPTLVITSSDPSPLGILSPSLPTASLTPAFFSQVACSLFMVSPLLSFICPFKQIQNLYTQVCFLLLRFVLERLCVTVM
In short: as §1

[7] = target: T4, ETV2 (Homo sapiens, UniProt O00321 1-342); settings: protein: recombinant; tags: N-terminal GST; dsDNA, one strand shown
T4 sequence: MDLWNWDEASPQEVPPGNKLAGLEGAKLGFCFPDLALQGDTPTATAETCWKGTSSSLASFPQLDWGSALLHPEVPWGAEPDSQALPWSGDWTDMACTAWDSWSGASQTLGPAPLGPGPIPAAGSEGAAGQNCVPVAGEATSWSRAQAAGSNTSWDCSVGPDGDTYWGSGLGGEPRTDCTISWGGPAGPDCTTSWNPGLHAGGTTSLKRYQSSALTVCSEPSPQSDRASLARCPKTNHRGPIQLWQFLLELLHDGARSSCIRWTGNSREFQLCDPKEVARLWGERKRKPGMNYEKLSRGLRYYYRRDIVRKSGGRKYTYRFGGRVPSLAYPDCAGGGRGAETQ
In short: as §1

[8] = target: T5, ELF3 (Homo sapiens, UniProt P78545 1-371); settings: protein: recombinant; tags: N-terminal GST; dsDNA, one strand shown
T5 sequence: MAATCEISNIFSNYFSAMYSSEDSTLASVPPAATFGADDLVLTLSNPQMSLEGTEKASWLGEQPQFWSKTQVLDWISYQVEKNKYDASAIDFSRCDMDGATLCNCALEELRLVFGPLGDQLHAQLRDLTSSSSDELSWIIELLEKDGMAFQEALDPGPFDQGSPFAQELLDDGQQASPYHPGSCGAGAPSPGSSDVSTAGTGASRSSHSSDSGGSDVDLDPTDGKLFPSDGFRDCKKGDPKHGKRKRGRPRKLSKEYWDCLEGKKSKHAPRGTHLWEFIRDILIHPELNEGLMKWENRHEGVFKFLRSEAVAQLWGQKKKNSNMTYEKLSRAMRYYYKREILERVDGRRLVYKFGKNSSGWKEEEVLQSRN
In short: as §1

[9] = target: CRX (Homo sapiens, UniProt O43186 1-299); settings: protein: recombinant; tags: N-terminal GST; dsDNA, one strand shown
CRX, sequence (O43186 whole entry): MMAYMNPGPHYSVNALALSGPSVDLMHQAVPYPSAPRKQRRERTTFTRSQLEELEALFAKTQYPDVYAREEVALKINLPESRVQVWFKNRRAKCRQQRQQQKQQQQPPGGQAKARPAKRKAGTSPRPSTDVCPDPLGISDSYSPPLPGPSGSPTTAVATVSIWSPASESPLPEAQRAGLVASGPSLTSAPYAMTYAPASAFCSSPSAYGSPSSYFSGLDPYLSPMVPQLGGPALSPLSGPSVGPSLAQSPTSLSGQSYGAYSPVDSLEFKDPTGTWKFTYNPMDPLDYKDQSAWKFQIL
In short: as §1

For CTCCCA, the binding signal [1] was 1.39 fold enrichment (6-mer frequency, TF over GST control), the binding signal [2] was 1.37 fold enrichment (6-mer frequency, TF over GST control) and the binding signal [3] was 1.17 fold enrichment (6-mer frequency, TF over GST control). For the same sequence, the binding signal [4] was 1.38 fold enrichment (6-mer frequency, TF over GST control), the binding signal [5] was 1.4 fold enrichment (6-mer frequency, TF over GST control) and the binding signal [6] was 1.44 fold enrichment (6-mer frequency, TF over GST control). The binding signal [7] was 1.08 fold enrichment (6-mer frequency, TF over GST control), the binding signal [8] was 1.36 fold enrichment (6-mer frequency, TF over GST control) and the binding signal [9] was 1.19 fold enrichment (6-mer frequency, TF over GST control).

Reference: PMC7862700, “An all-to-all approach to the identification of sequence-specific readers for epigenetic DNA modifications on cytosine”
